# Compounds with a hit are over-represented: about 1.4% of the library has one in this group of screens.
# EPAC1 agonist: EPAC1 (human) agonism; Potency, µM (titrated, usually from 154 µM), inactives show top-dose activation, most hits filed as activators; O95398; actives 0.073% (n = 360,000); EPAC1 agonist qHTS, biochemical assay; response scale: 100% = response to 6.5 mM cAMP; note: nearly all actives have a fitted effect of over 60% in size
#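 Compounds were pinned as a concentration titration into mixtures of EPAC1 (100 nM), BODIPY-GDP-loaded Rap1B (250 nM) and GDP (50 uM). After 5 min at room temperature, fluorescence was followed for 30 min; activity was scaled to 6.5 mM cAMP.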
# USP1-UAF1 inh: inhibitors of human USP1/UAF1 deubiquitinase. O94782. recombinant USP1/UAF1, Ub-Rhodamine cleavage fluorescence. Potency, µM (series often up to 57.1 µM), for the others: at the highest dose activity change, negative = inhibition, most hits filed as inhibitors. actives 0.23% (n = 390,000); note: % is set by controls: 0 for no effect and ±100 for the full control effect; nearly all actives have a fitted effect of over 60% in size
#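 In this screen, compounds sit with the deubiquitinase complex (1nM) for 15 min at room temperature before Ub-Rho is added at 150nM final. Fluorescence rise is then followed for 6 reads every 60 seconds.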
# EPAC2 antag: blocks human EPAC2 exchange factor; EPAC2 GEF exchange of Rap1B-BODIPY-GDP, fluorescence; Potency, µM (highest dose often 114 µM), for the others: at the highest dose activity, negative = inhibition, usual class: inhibitors; AID 720708; actives 0.18% (n = 360,000); note: % is set by controls: 0 for no effect and ±100 for the full control effect; nearly all actives have a fitted effect of over 45% in size
# EPAC2 ag: activates human EPAC2 exchange factor; Potency, µM (doses to about 154 µM), without a hit: at the highest dose activation, hits mostly activators; EPAC2 activation, biochemical qHTS; response scale: 100% = 6.5 mM cAMP response; actives 0.079% (n = 360,000); Q8WZA2; note: nearly all actives have a fitted effect of over 50% in size
#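 Readout is BODIPY fluorescence (480 nm excitation, 540 nm emission), which falls as labeled GDP is exchanged off Rap1B. EPAC2 at 100 nM acted on 250 nM RAP1B-BODIPY-GDP with 50 uM GDP present.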
# EPAC1 antagonist: antagonists of human EPAC1; O95398; EPAC1 GEF assay, Rap1b-BODIPY-GDP exchange fluorescence; Potency, µM (top dose mostly 115 µM), inactives show top-dose activity change, negative = inhibition, actives largely listed as inhibitors; actives 0.14% (n = 360,000);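 note: plate controls were vehicle for no effect and positive control for full effect; nearly all actives have a fitted effect of over 50% in size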
# BRCA1 expr up: activators of BRCA1 expression. MCF7-BRCA1-FFLuc reporter, luminescence, 48 h; response scale: scaled: vehicle 0%, 10 µM genistein 100%. Potency, µM (doses to about 46.1 µM), inactives show top-dose activation, actives largely listed as activators. actives 1.1% (n = 380,000). AID 624202; note: nearly all actives have a fitted effect of over 80% in size
#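 Using MCF7 cells harboring a BRCA1 firefly luciferase reporter, plated 2 h before compound pinning, the screen measured luminescence after 48 h incubation. Responses were normalized to DMSO and 10 microM genistein, then fitted for concentration-effect.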
# * marks the source's active call; other numbers are inactive results; i = inactive; ? = inconclusive; . = no result given. Calls come from the whole dose curve; as a rule, active = well fitted curve in the direction sought with a large enough effect; inconclusive = small, poorly fitted or top-dose-only effect, or another doubt; inactive = no such curve, though single readings can be large; an effect the other way counts as inactive or inconclusive. Potency is the fitted concentration of half-maximal effect.
SMILES,EPAC1 agonist,USP1-UAF1 inh,EPAC2 antag,EPAC2 ag,EPAC1 antagonist,BRCA1 expr up
CCN1C(=O)/C(=C/N2CCc3ccccc32)SC1=S,-6.0%,-15.5%,69.6%,?,-18.2%,3.16µM*
Cc1ccc(/C=C/C(=O)Nc2ccncc2)o1,6.1%,-3.1%,-2.5%,-4.5%,-11.0%,19.7%
CC1NC(=O)c2cc3ccccc3cc2-n2c1nc1ccccc1c2=O (stereo not given),-13.3%,-14.6%,-29.7%,9.8%,-11.7%,9.6%
Clc1ccc(-c2cc(CSc3ccccc3)on2)cc1,4.0%,-11.4%,5.2%,-3.6%,-27.6%,3.55µM*
N#Cc1cc(Cl)c(NCC2CCCO2)cc1C#N (stereo not given),-2.1%,-21.1%,6.6%,-2.9%,0.9%,-29.9%
CCc1cccc(C)c1NC(=O)CN1C(=O)C2(SCC(=O)N2c2cccc(F)c2)c2ccccc21 (stereo not given),.,-10.4%,.,.,.,-6.3%
CC(C)CC1C(=O)N(Cc2cn(CCC3OCCCO3)nn2)CCS(=O)(=O)N1Cc1ccc(-c2ccc(Cl)cc2)cc1 (stereo not given),-6.4%,-23.9%,?,-1.4%,0.2%,-10.1%
COc1ccc(C(=O)COc2ccc(F)cc2)c(O)c1,-3.9%,-17.4%,8.9%,0.2%,-14.6%,11.2µM*
CC(=O)Nc1cccc(/C(C)=N/Nc2ccc(S(=O)(=O)Nc3ccccc3C(=O)O)cc2[N+](=O)[O-])c1,-14.5%,?,?,-5.2%,50.1µM*,15.8%
COc1ccc(OCc2cc(C(=O)N(C)Cc3nnc(C)o3)no2)c(Cl)c1,1.2%,-22.9%,2.4%,7.6%,-6.4%,7.08µM*
COC(=O)Cn1c(C)nc2c(sc3nc(C)cc(C)c32)c1=O,3.8%,-8.8%,4.7%,13.8%,3.1%,6.31µM*
CCOc1ccc(OCCNC(=O)c2cc(C3CC3)nc3c2cnn3C(C)C)cc1,10.0%,-9.9%,-26.4%,-2.2%,-16.6%,-41.2%
CCc1ccccc1NC(=O)C1CCCN(S(=O)(=O)c2ccc3[nH]c(=O)ccc3c2)C1 (stereo not given),.,-9.8%,.,.,.,.
COC(=O)c1c(-c2ccncc2)csc1NC(=O)c1ccoc1C,6.1%,-21.2%,-4.7%,13.7%,-3.2%,4.47µM*
COc1ccccc1NS(=O)(=O)c1cccc(-n2c(O)c(C=Nc3ccccc3C(=O)O)c3ccccc3c2=O)c1,5.0%,?,?,2.0%,56.2µM*,-36.1%
Cc1cccnc1NC(=O)NC(=O)c1ccc(C(C)(C)C)s1,3.4%,-5.7%,4.4%,-0.4%,-21.1%,6.31µM*
COc1ccc(-c2nc(CS(=O)CC(=O)NCc3ccc(F)cc3)c(C)o2)cc1OC (stereo not given),.,-9.4%,.,.,.,.
O=C(NCCc1c[nH]c2ccccc12)c1ccc2c(c1)OCO2,5.2%,-24.9%,-7.0%,4.7%,13.9%,?
O=C(CC(=O)c1ccccc1)Nc1cccnc1Cl,-10.5%,-1.6%,5.6%,-1.7%,-5.7%,7.08µM*
O=C(NC1CCCCC1)c1cccc2c1C(=O)c1ccc(N3CCCC3)cc1S2(=O)=O,-12.2%,?,61.0%,-32.1%,1.9%,0.0%
Fc1cc(Cl)c(OCc2noc(-c3ccsc3)n2)c(Cl)c1,-1.8%,-15.6%,2.8%,-3.4%,-2.5%,81.2%
NS(=O)(=O)c1cccc(NC(=O)CCSc2ccccc2Cl)c1,-0.1%,-7.1%,-12.6%,-4.9%,-0.3%,10µM*
S=C(NCCc1cccc(Cl)c1)NC1CCCCC1,-5.7%,-25.4%,-4.2%,15.0%,-17.9%,3.16µM*
O=C(Nc1ccccc1F)NC1CCCCCCC1,-0.3%,-9.0%,-2.4%,16.8%,5.0%,3.55µM*
Cc1cnc(C(=O)OCC(=O)Nc2ccc(OCc3ccccc3)cc2)cn1,-4.0%,-9.4%,10.1%,-0.4%,1.4%,10µM*

# Bioassay records deposited in PubChem BioAssay by National Center for Advancing Translational Sciences (NCATS).
